Screening results (PubChem BioAssay)
Pemphigus Ab inh – inhibitors of pemphigus antibody binding to DSG3, primary screen, biochemical, bead-based, flow cytometry, scFv-GFP | Desmoglein-3 (Homo sapiens), P32926 | DSG3-coupled beads, scFv-anti-DSG3-GFP binding; stronger effect = lower value | binding (percent of control), % at 10 µM | 0.48% of 310,000 active;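 active means binding more than 3 SD below its plate's average and above zero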;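 further: hits lower antibody fragment binding to DSG3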
Target sequence (P32926 whole entry, looked up, the tested form may be a part): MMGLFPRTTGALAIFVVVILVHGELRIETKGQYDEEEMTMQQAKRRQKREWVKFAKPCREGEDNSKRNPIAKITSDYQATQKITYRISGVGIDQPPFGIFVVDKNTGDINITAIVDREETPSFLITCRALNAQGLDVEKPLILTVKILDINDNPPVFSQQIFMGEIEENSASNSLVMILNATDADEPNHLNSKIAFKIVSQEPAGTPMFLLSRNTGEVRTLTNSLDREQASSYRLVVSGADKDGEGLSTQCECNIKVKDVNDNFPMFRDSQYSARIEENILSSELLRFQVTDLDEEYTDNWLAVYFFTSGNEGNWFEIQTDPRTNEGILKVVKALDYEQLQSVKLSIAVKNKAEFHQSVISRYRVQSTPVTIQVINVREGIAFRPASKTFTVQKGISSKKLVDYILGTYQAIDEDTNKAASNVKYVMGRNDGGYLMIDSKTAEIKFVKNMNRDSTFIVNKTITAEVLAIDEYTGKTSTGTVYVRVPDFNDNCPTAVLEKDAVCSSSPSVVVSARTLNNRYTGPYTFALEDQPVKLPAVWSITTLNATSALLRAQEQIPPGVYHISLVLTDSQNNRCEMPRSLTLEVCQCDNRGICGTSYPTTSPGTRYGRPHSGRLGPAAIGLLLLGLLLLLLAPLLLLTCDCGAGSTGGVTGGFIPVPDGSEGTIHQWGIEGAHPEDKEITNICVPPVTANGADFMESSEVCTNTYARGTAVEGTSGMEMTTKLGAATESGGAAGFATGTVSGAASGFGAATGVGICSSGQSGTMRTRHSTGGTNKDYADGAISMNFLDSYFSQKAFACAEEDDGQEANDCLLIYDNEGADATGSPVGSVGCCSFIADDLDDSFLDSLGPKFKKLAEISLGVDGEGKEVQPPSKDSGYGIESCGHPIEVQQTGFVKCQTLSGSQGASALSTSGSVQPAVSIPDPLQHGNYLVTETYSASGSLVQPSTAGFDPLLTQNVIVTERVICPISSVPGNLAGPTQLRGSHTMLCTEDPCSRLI
VLA-4 inh – inhibition in human VLA-4 binding assay, primary screen, VLA-4 allosteric modulator project, MLPCN library, flow cytometry, VLA-4 expressing cells. ligand binding flow cytometry. AID 2557, 2010. 0.2% of 330,000 active. Integrin alpha-4 (Homo sapiens), P13612. inhibition, % (about 7 µM as worked out from the volumes in the protocol); in the data active means inhibition above about 50%
PREPL inhibitor – PREPL enzyme inhibitors, primary screen, biochemical, fluorescence polarization; 0.68% of 320,000 active; inhibition, % at 5.96 µM; Prolyl endopeptidase-like (Homo sapiens), Q4J6C6; recombinant PREPL, fluorescence polarization activity-based probe;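 further: 0% = enzyme with DMSO and 100% = wells lacking enzyme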
GRK2 inh – compounds blocking aptamer binding on GRK2 – biochemical, human GRK2, bead flow cytometry, HTS, primary screen. Beta-adrenergic receptor kinase 1 (Homo sapiens), P25098. FAM-aptamer displacement from GRK2. inhibition of aptamer binding, % at 10 µM. 0.59% of 330,000 active;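 active means inhibition of aptamer binding above 40%, roughly 3 SD of noise, on plates passing a quality check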;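 further: median bead fluorescence of bound FAM aptamer so fluorescent compounds give negative values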
GASC-1 inh – inhibitors of GASC-1 histone demethylase, primary screen, biochemical, fluorescence, DELFIA europium | GST-JMJD2C(1-420) H3K9me3 demethylation | Lysine-specific demethylase 4C (Homo sapiens), Q9H3R0 | inhibition, % at 2.35 µM | 0.069% of 330,000 active;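 active means more than half of a compound's replicate wells show inhibition beyond 50%, single wells judged on their own value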;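 further: signal counts dimethyl H3K9 product captured on neutravidin plate; 0% = median of DMSO wells and 100% = 0.3 times that DMSO median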
PREPL inh cf – human PREPL enzyme inhibitors, confirmation, biochemical, fluorescence polarization. 67% of 2,000 active. inhibition, % at 5.96 µM. shares compounds with PREPL inhibitor. recombinant PREPL, fluorescence polarization activity probe;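 further: 0% = protein with DMSO and 100% = wells lacking protein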
Numbers without * were called inactive; . = no result given. Most compounds without a hit are left out; they make up all but 1.6% or so of the library. Unless noted, no stated cut-off is given here; in the data, active means inhibition above about 43%; inactive means the rest.

SMILES	Pemphigus Ab inh	VLA-4 inh	PREPL inhibitor	GRK2 inh	GASC-1 inh	PREPL inh cf
O=C(Cc1ccccc1[N+](=O)[O-])NCc1ccco1	106.6	13.0	3.5	1.0	-1.5	.
NC(=O)C1CC(=O)N(c2ccc(OCc3ccc(Cl)cc3Cl)cc2)C1 (stereo not drawn)	95.5	15.6	47.3*	0.0	2.5	43.0
C[C@@H](NC(=O)c1[nH]cnc1C(=O)Nc1ccccc1)c1ccccc1	102.0	19.2	-18.4	1.0	2.7	.
Cc1cc(NC(=O)COc2cccc3cccnc23)no1	.	.	.	.	13.7	.
CN(C)CCc1cc2c(c3c1ccc1ccccc13)OCO2	115.4	17.2	67.8*	0.0	-8.2	59.1*
CC(=O)Cc1nsc(NC(=O)c2ccc(COc3cccc(C)c3)o2)n1	95.2	-7.9	-4.5	1.0	7.8	.
Cc1ccc(OCC(=O)Nc2ccc(N3CCN(C(=O)c4ccco4)CC3)cc2)cc1	102.7	1.1	51.6*	1.0	18.5	43.5*
CC(=O)c1ccc(N2CCN(C(=O)Nc3ccc(Cl)cc3)CC2)cc1	99.3	29.1	17.1	0.0	-10.2	.
Cc1ccc(C)c(NC(=O)C2CCCC2)c1	105.0	3.1	-0.5	0.0	0.7	.
Nc1ccc(N2CCN(C(=O)c3ccco3)CC2)cc1	102.8	-3.8	62.8*	0.0	43.4	43.5*
Cc1ccc(OCC(=O)NCCNC(=O)c2ccccn2)cc1	98.2	4.0	-1.1	0.0	-4.4	.
CC(C)(C)[C@H]1COC(=O)[C@@H](Cc2ccc(F)cc2)CC/C=C/C[C@@H](CC(=O)N[C@@H](CO)Cc2ccccc2)C(=O)N1	102.1	7.7	31.7	26.0	24.8	.
Cc1c(C(=O)N2CCN(Cc3ccc4c(c3)OCO4)CC2)sc2ncnc(N3CCN(c4ccccc4)CC3)c12	132.8	-1.9	45.3*	4.0	-1.8	48.1*
O=C1N(c2ccccc2)C[C@@H]2C[C@@H](c3cc4ccccc4o3)N3CCC[C@@]123	101.1	.	.	.	-13.2	.
Oc1ccccc1CNc1cccc2cccnc12	126.6	0.8	44.6*	0.0	4.8	14.6
Cc1cc(C(=O)OCC(=O)NCc2ccccc2Cl)c(C)o1	106.0	7.2	1.5	3.0	-0.8	.
C/C(=N\NC(=O)C1CCCN(S(=O)(=O)c2ccccc2)C1)c1ccncc1 (stereo not drawn)	80.0	-1.6	43.2*	3.0	-4.4	3.1
O=C(COC(=O)CNC(=O)c1ccccc1)Nc1ccc(Cl)cn1	119.5	-0.2	45.3*	2.0	4.6	1.8
COc1cccc2cc(C(=O)C3=C(O)C(=O)N(CCN4CCOCC4)C3c3ccc(C(C)(C)C)cc3)oc12 (stereo not drawn)	107.0	3.4	52.9*	4.0	-0.1	56.4*
CCC[C@@H](CN1CCC[C@H]1CN1C(N)=NC[C@H]1C(C)C)N1C[C@@H](Cc2ccccc2)N(CCCC2CCCC2)C1=N	124.5	-29.8	56.6*	0.0	-6.1	55.1*
[O-]/C(=C(\C(=S)Nc1ccccc1F)[n+]1ccccc1)c1ccc(-c2ccccc2)cc1	.	7.2	-4.2	1.0	3.1	.
Cc1cc(C)c2nc3nc(C)c(C)cc3c(N)c2c1	99.2	.	.	.	38.7	.
CCOC(=O)C1=C(C)Nc2nc(SCC)[nH]c(=O)c2C1c1ccncc1 (stereo not drawn)	102.7	7.8	20.1	7.0	0.9	.
O=c1[nH]n2c(=O)c3c([nH]c2c1N=Nc1cccc(C(F)(F)F)c1)CCCC3	.	11.7	54.6*	1.0	1.0	61.5*
O=C1c2ccccc2C(=O)N1CCCCSc1nnc(-c2ccc(OC(F)F)cc2)o1	106.3	2.0	-31.7	0.0	0.8	.
O=C(NCCCN1CCN(Cc2ccccc2)CC1)C1CCN(c2nnc(-n3cccc3)s2)CC1	117.2	-4.2	43.6*	0.0	3.1	31.6
CCOc1cc(N2CCOCC2)c(OCC)cc1NC(=O)COC(=O)CCc1c[nH]c2ccccc12	96.1	4.9	75.8*	2.0	-3.4	69.0*
